The text below walks through data of ChEMBL document CHEMBL4513146, “CO-ADD screening of Karazin Kharkiv National University (Ukraine) compounds”.

Potency and affinity values are given separately.

Experiment [1] deals with Klebsiella pneumoniae. To be noted: Concentration 32 ug.mL-1;; ASSAY_TEST Inhibition of Bacterial Growth; detection method Absorption (OD600); MEDIA CAMHB; plate type 384well; NBS; CORNING #3640; time 18 hr.
Experiment [2] concerns Candida albicans. To be noted: Concentration 32 ug.mL-1; ASSAY_TEST Inhibition of Fungal Growth; detection method Absorption (OD530).
The subject of experiment [3] is Cryptococcus neoformans. To be noted: Concentration 32 ug.mL-1; ASSAY_TEST Inhibition of Fungal Growth; detection method Resazurin; Absorption (OD600-OD570); plate type 384well; NBS; CORNING #3640. On the technique in general: Alamar Blue is a resazurin reagent that responds to reducing activity.

For the molecule `COc1ccccc1N1CCN(C(=O)Cn2nc3ccc(-c4ccccc4)nn3c2=O)CC1`, the values for the Inhibition in experiment [1], in experiment [2] and in experiment [3] were 2.09%, 1.1% and -5.13%, respectively.
In the same order, the values of `COc1cccc(-n2ccn3c(SCC(=O)Nc4ccccc4F)nnc3c2=O)c1` are 7.91%, 2.83% and -12.13%.
The matching figures for `O=C(Cn1nc2c3cc(-c4ccccc4)nn3ccn2c1=O)N1CCCc2ccccc21`: 12.97%, -0.58% and -23.31%.
For `COC(=O)c1ccc(NC(=O)Cn2nc3ccc(SCc4ccc(Cl)cc4)nn3c2=O)cc1`, the Inhibition in experiment [1] is on record as 3.21%; in experiment [2], 46.24%; in experiment [3], -5.53%.
In the same order, the values of `O=C(Cn1nc2ccc(-c3ccccc3)nn2c1=O)Nc1ccc(F)cc1` are 7.53%, 0.88% and -10.36%.
In the same order, the values of `CC(C)Sc1ccc2nn(CC(=O)Nc3ccc(Cl)cc3F)c(=O)n2n1` are 7.97%, 16.98% and -18.57%.
On to `Cc1oc(-c2ccc(OC(C)C)cc2)nc1CSc1nc2ccccc2n2c(C(C)C)nnc12`, for which the Inhibition in experiment [1] is -1.3%; in experiment [2], 23.86%; in experiment [3] it was -18.35%.
In the same order, the values of `Cc1nnc2ccc(S(=O)(=O)N(Cc3ccc(Cl)cc3)c3cccc(F)c3)cn12` are 9.13%, 3.61% and -11.42%.
In the same order, the values of `CCCN(C)c1nccn2c(=O)n(CC(=O)Nc3cccc(C(C)=O)c3)nc12` are 4.82%, 2.07% and -8.37%.
The matching figures for `Cc1ccccc1CN(c1cccc(F)c1)S(=O)(=O)c1ccc2nncn2c1`: 6.25%, 3.9% and -4.05%.

One may read the Inhibition as the relative decrease from the control value, in per cent.
